Screens: PubChem, The Scripps Research Institute Molecular Screening Center
This is a sample that favours compounds with a hit; in the whole collection about 2.3% have one here.
M1 antag = blocks human M1 muscarinic receptor | inhibition, % at 3 µM | P11229 | CHO-K1 hM1, Fluo-8 calcium fluorescence, ACh EC80 antagonist | AID 588852 | 360,000 tested, 1.3% active;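 active means percent inhibition above its own plate's cutoff, namely the mean of that plate's compound wells plus 3 SD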;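 further: peak over basal fluorescence ratio during 140 s after agonist addition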
Target sequence (P11229 whole entry, looked up): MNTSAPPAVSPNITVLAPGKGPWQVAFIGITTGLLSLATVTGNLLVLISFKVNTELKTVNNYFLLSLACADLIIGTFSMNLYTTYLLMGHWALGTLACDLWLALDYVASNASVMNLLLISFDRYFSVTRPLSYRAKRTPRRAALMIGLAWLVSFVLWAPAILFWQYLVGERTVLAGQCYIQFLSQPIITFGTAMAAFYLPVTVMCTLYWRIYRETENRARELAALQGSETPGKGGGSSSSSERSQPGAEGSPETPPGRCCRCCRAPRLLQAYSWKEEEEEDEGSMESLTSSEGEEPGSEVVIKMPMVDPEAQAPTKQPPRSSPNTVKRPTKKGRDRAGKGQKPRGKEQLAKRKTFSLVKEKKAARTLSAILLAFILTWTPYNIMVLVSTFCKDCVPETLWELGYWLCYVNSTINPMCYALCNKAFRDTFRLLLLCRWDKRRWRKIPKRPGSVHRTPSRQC
CHRM1 agonist = activates human CHRM1 receptor; P11229; CHO-K1 hM1, Fluo-8 calcium fluorescence, agonist mode; 0% DMSO, 100% acetylcholine EC100; activation, % at 3 µM; 360,000 tested, 0.33% active;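 active means activation above the run's mean compound activation plus 3 SD, cut at about 16% in these data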;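 further: peak over basal fluorescence ratio within a 140 s kinetic read after compound addition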
M1 PAM = positive allosteric modulators of human M1 muscarinic receptor. P11229. CHO-K1 hM1, Fluo-8 calcium fluorescence, ACh EC20; 0% = ACh EC20, 100% = maximal ACh. activation, % at 3 µM. 360,000 tested, 0.088% active. AID 588819; in the data active means activation above about 19%, passing the limit was not always enough
CHO-K1 Ca PAM = nonselective activator or artifact in parental CHO-K1 calcium assay; 360,000 tested, 0.02% active; ATP EC20, Fluo-8 calcium fluorescence; 0% at ATP EC20, 100% at ATP max; activation, % at 3 µM;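 active means activation above the run cutoff, the mean activation of all test compounds plus 3 SD, cut at about 40% in these data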;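 further: peak over basal fluorescence ratio in a 140 s read after ATP addition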
CHO-K1 Ca antag = counter-screen for M1 antagonists: effect in parental CHO-K1 cells; 360,000 tested, 0.6% active; AID 602250; inhibition, % at 3 µM; ATP-induced calcium, Fluo-8 fluorescence;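 active means inhibition above a per-plate cutoff, the plate's mean sample inhibition plus 3 SD, cut at about 24% in these data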
M1 ag parental = counter-screen for M1 agonists: effect in parental CHO-K1 cells | Fluo-8 calcium fluorescence; scaled to maximal ATP response, vehicle zero | activation, % at 3 µM | 360,000 tested, 0.48% active; in the data active means activation above about 15%;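 further: untransfected CHO-K1 host cells lacking M1 receptor as counterscreen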
Each line names hits and unclear results; the compound was inactive in the other large screens.

CC(C)CSC1=NSC2=NC(=O)/C(=C\c3coc4ccccc4c3=O)C(=N)N12	M1 antag 60.2, CHRM1 agonist 143.2, CHO-K1 Ca antag 60.0, M1 ag parental 106.9
O=C(c1ccc(OC2CCN(CCc3ccccc3)CC2)cc1)N1CCCCC1CCCO (stereo unspecified)	M1 antag 30
CN(C)c1cc[n+](CC(=O)Nc2ccc(Oc3ccccc3)cc2)cc1	M1 antag 63.6
CCC(O)c1cc2c(cc1NC(=O)c1ccc(C)cc1)OCCO2 (stereo unspecified)	M1 antag 26.3
CCCCN(C)C(=O)C1CCN(Cc2ccc(OCc3ccccc3)cc2)CC1	M1 antag 41.0
CCCCCn1c(=O)[nH]c2cc(C(=O)N3CCN(C(=O)OCC)CC3)ccc2c1=O	M1 antag 49
O=C1CSC2(C(=O)N3CCCc4cccc2c43)N1c1cccc(C(F)(F)F)c1 (stereo unspecified)	M1 antag 88.9
CC1(C(=O)Nc2ccc(Cl)c(Cl)c2)CCN1C(=O)Cc1ccc(-c2ccccc2)cc1 (stereo unspecified)	none
CC(C)(C)NCC(O)(c1ccc(Cl)cc1)c1ccc(Cl)cc1	none
CC(C)(C)c1ccc(C(=O)Nc2cccc([N+](=O)[O-])c2)cc1	none
CCOC(=O)c1oc2c(O)c(O)ccc2c(=O)c1-c1nncn1-c1ccccc1	none
COc1ccc(C(c2c(C)[nH]n(-c3ccccc3)c2=O)c2c(C)[nH]n(-c3ccccc3)c2=O)cc1OC	M1 ag parental 15
CN1CCC(C2(O)c3ccccc3CCc3ccccc32)CC1	M1 antag 57
CCOC(=O)Cn1c(=O)oc2cc(S(=O)(=O)Nc3ccc(F)cc3)ccc21	CHRM1 agonist 30.6
CCCS(=O)(=O)NC(=O)C1(C)CCN(C(=O)Cc2cccc(OC)c2)C1 (stereo unspecified)	none
Cc1ccnc(SCCn2c(N3CCOCC3)nc3c2c(=O)[nH]c(=O)n3C)n1	none
O=C(NCc1ccccc1)C(c1ccccc1)N(Cc1ccc2c(c1)OCO2)C(=O)Cc1cccs1 (stereo unspecified)	M1 antag 44.9
COC(=O)Cc1ccc(OC2(C)CCN(Cc3ccccc3OC(F)F)C2)cc1 (stereo unspecified)	M1 antag 55
COc1ccccc1OCC(=O)N/N=C(\C)c1ccc2ccccc2c1	none
CN(C)c1ccc(-c2csc(C(O)c3cccc(Cl)c3)n2)cc1 (stereo unspecified)	M1 antag 42, CHRM1 agonist 19
O=C(Nc1ccc(OC(F)(F)F)cc1)Nc1cccnc1	none
CCCC1C2CN(C(C)C)CC=C2C(C#N)=C(N)C1(C#N)C#N (stereo unspecified)	M1 antag 38
CN(C)S(=O)(=O)n1cc(/C=C(\NC(=O)c2ccccc2F)C(=O)N2CCCCC2)c2ccccc21	none
CCN(C(=O)CN1C(=O)COc2ccc(S(=O)(=O)N3CCCCCC3)cc21)c1cccc(C)c1	M1 ag parental 34.9
CCCCCn1c(=O)[nH]c2cc(C(=O)O)ccc2c1=O	none
CC(=O)Nc1ccc(CN2C(=O)C(CCc3ccccc3)ON=C2c2cnccn2)cc1 (stereo unspecified)	none
CC(Oc1ccccc1)C(=O)N1CCN(c2ncccn2)CC1 (stereo unspecified)	none
Cc1ccccc1CN1C(=O)/C(=C\c2ccc(C(=O)NCCN3CCOCC3)cc2)Sc2ccccc21	none
CN1CC=C2C(C#N)=C(N)C(C#N)(C#N)C(CCc3ccccc3)C2C1 (stereo unspecified)	none
CCNC(=O)C1(C)CCCN(C(=O)c2ccc3c(c2)C(C)(C)CCC3(C)C)C1 (stereo unspecified)	none
FC(F)(F)c1cc(Cl)c2nc(-c3ccccc3)c(Cc3cccc(Cl)c3)n2c1	none (no result: M1 antag, CHRM1 agonist, M1 PAM)
O=C(Nc1ccc2nc(SCc3ccc(Cl)cc3)sc2c1)c1ccccc1C(=O)N1CCOCC1	M1 antag 29.3
C[C@H](NC(=O)c1nc[nH]c1C(=O)NCc1ccc(CNC(=O)OC(C)(C)C)cc1)C(=O)OCc1ccccc1	M1 antag 44.5
Cc1c(C(=O)OCC[N+]2(C)CCCCC2)oc2ccccc12	M1 antag 54
CC(=O)NC(c1ccccc1)c1nc(-c2ccc(F)c(Cl)c2)cs1 (stereo unspecified)	none
COc1ccc(NC(=O)CSc2nc(N)c(NC(=O)c3ccccc3F)c(=O)[nH]2)cc1	none
O=[N+]([O-])c1ccc(-c2ccc(/C=N/Nc3nc(NCc4ccccc4)nc(N4CCOCC4)n3)o2)cc1	M1 antag 26.0, CHO-K1 Ca antag 24.1, M1 ag parental 18.0
Cc1cccc(/C=N/NC(=O)c2cc(C3CC3)nc3ccccc23)n1	CHO-K1 Ca antag 25.8
Cc1ccc2c(c1)NC(=O)C(CC(=O)NCCCN1CCCC1)O2 (stereo unspecified)	none
O=C(c1ccc(S(=O)(=O)Nc2ccccc2)cc1)N1CCCC(C(F)(F)F)C1 (stereo unspecified)	CHRM1 agonist 31, CHO-K1 Ca antag 26, M1 ag parental 15
CCn1cc(/C=C(\NC(=O)c2ccccc2F)C(=O)N2CCN(C)CC2)c2ccccc21	none
CN(C(=O)CCCN1CCCC1=O)C1CCCN(Cc2ccccc2F)C1 (stereo unspecified)	M1 antag 80.7
O=C(NCCCN1CCOCC1)C(=O)N/N=C/c1c2ccccc2cc2ccccc12	M1 antag 65
CC(C)(C)OC(=O)N(CC1CCNCC1)C(=O)c1[nH]c(C(F)(F)F)nc1-c1ccccc1	none
N#Cc1cnn(CC2CCCCC2)c1N	CHO-K1 Ca antag 30
O=C(CCC1CCCN(C2C3CC4CC(C3)CC2C4)C1)NCc1ccc(F)c(F)c1 (stereo unspecified)	M1 antag 43
Cc1ccc(NC(=O)CSc2nnc(-c3cccnc3)s2)cc1	none
CC[C@H](C)[C@H]1CNC(=O)C(=O)N1CC1CCN(CC2CCC(C)CC2)CC1 (stereo partly specified)	none
CCCNC(=O)Cn1c(=O)/c(=C/c2ccc(-c3ccc([N+](=O)[O-])cc3)o2)s/c1=C\C(=O)C(C)(C)C	M1 antag 65, CHRM1 agonist 74, CHO-K1 Ca antag 31, M1 ag parental 32
COc1ccccc1NC(=O)N(C)C[C@H]1OCc2cnnn2CCCC(=O)N([C@H](C)CO)C[C@@H]1C	none
Cc1ccc(OCC(O)CNCc2ccc(F)cc2)cc1 (stereo unspecified)	none
CCN1CCN(CCNC(=O)c2ccc(/C=C3/Sc4ccccc4N(Cc4cccc(Cl)c4)C3=O)cc2)CC1	M1 antag 57
COc1ccc(CC(=O)NC(=S)Nc2cccc(CO)c2)cc1	CHRM1 agonist 29
CC1CCCN(CCCNC(=O)c2ccc(CS(=O)(=O)c3c(Cl)cccc3Cl)o2)C1 (stereo unspecified)	M1 antag 57
